Experimental data published in PubChem BioAssay AID1159580 (chemical genetic matrix, 2015).
Hit rate of the full screen: of about 5,500 compounds, about 2,000 (36%) were called active. Not shown: some 18% with an inconclusive outcome. Cut-off read from the data, not from the text of the source: active = normalized growth mostly below about 0.91 (no sharp cut-off); inconclusive = no clear call, values can overlap the other calls; inactive = mostly above about 0.92. Some of the results follow.

Experiment: chemical genetic growth profiling, strain panel (AID 1159580);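 note: tested at 20 µM; growth read once vehicle control cultures reached saturation at 30 °C; 1 = growth at the plate median or of vehicle wells; lower values mean less growth of the strain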
Settings: growth OD

Measured: normalized growth

CCOC(=O)[C@H](CCc1ccccc1)N[C@@H](C)C(=O)N1[C@H](C(=O)O)C[C@@H]2CCC[C@@H]21
inactive: S. cerevisiae deletion strains, locus YJR075W, strain HOC1, hits give low values 0.998 | S. cerevisiae deletion strains, locus YKL009W, strain mrt4, hits give low values 1.01 | S. cerevisiae deletion strains, locus YKL068W, hits give low values 1.02 | S. cerevisiae deletion strains, locus YKL085W, strain MDH1 (second series), hits give low values 1.02 | S. cerevisiae deletion strains, locus YKL085W, strain MDH1, hits give low values 1.02 | S. cerevisiae deletion strains, locus YKL160W, strain elf1, hits give low values 0.981 | S. cerevisiae deletion strains, locus YKL190W, strain CNB1, hits give low values 1.01 | S. cerevisiae deletion strains, locus YKR001C, strain vps1, hits give low values 1.02 | S. cerevisiae deletion strains, locus YKR026C, strain gcn3, hits give low values 0.98 | S. cerevisiae deletion strains, locus YKR091W, strain srl3, hits give low values 0.985 | S. cerevisiae deletion strains, locus YLL001W, strain dnm1, hits give low values 0.989 | S. cerevisiae deletion strains, locus YLL026W, hits give low values 0.991 | S. cerevisiae deletion strains, locus YLL041C, strain sdh2, hits give low values 0.982 | S. cerevisiae deletion strains, locus YLR027C, strain aat2, hits give low values 0.992 | S. cerevisiae deletion strains, locus YLR039C, strain RIC1, hits give low values 1.06 | S. cerevisiae deletion strains, locus YLR058C, strain SHM2, hits give low values 1.01 | S. cerevisiae deletion strains, locus YLR102C, strain apc9, hits give low values 1.02 | S. cerevisiae deletion strains, locus YLR113W, strain HOG1, hits give low values 0.98 | S. cerevisiae deletion strains, locus YLR221C, strain rsa3, hits give low values 1 | S. cerevisiae deletion strains, locus YLR258W, strain gsy2, hits give low values 0.991 | S. cerevisiae deletion strains, locus YLR262C, strain YPT6 (second series), hits give low values 0.967 | S. cerevisiae deletion strains, locus YLR262C, strain YPT6, hits give low values 1.08 | S. cerevisiae deletion strains, locus YLR268W, strain sec22, hits give low values 1.02 | S. cerevisiae deletion strains, locus YLR320W, strain mms22, hits give low values 0.975 | S. cerevisiae deletion strains, locus YLR330W, strain CHS5, hits give low values 1.01 | S. cerevisiae deletion strains, locus YLR342W, strain FKS1 (second series), hits give low values 1.02 | S. cerevisiae deletion strains, locus YLR342W, strain FKS1, hits give low values 0.989 | S. cerevisiae deletion strains, locus YLR357W, strain rsc2, hits give low values 0.978 | S. cerevisiae deletion strains, locus YLR370C, strain arc18, hits give low values 0.98 | S. cerevisiae deletion strains, locus YLR371W, strain rom2, hits give low values 1.01 | S. cerevisiae deletion strains, locus YLR384C, strain iki3, hits give low values 0.984 | S. cerevisiae deletion strains, locus YLR418C, strain cdc73, hits give low values 1.06 | S. cerevisiae deletion strains, locus YML016C, strain PPZ1, hits give low values 1.02 | S. cerevisiae deletion strains, locus YML032C, strain rad52, hits give low values 1.02 | S. cerevisiae deletion strains, locus YML120C, strain ndi1, hits give low values 0.993 | S. cerevisiae deletion strains, locus YML124C, strain tub3, hits give low values 1.02 | S. cerevisiae deletion strains, locus YMR058W, strain fet3, hits give low values 0.99 | S. cerevisiae deletion strains, locus YMR078C, strain ctf18, hits give low values 1.03 | S. cerevisiae deletion strains, locus YMR125W, strain sto1, hits give low values 0.976 | S. cerevisiae deletion strains, locus YMR129W, hits give low values 0.979 | S. cerevisiae deletion strains, locus YMR205C, strain PFK2, hits give low values 0.981 | S. cerevisiae deletion strains, locus YMR223W, strain ubp8, hits give low values 1.02 | S. cerevisiae deletion strains, locus YMR231W, strain pep5, hits give low values 0.978 | S. cerevisiae deletion strains, locus YMR263W, strain SAP30, hits give low values 1.02 | S. cerevisiae deletion strains, locus YMR307W, strain GAS1, hits give low values 1.04 | S. cerevisiae deletion strains, locus YNL067W, strain RPL9B, hits give low values 1.01 | S. cerevisiae deletion strains, locus YNL071W, strain lat1, hits give low values 0.975 | S. cerevisiae deletion strains, locus YNL128W, strain TEP1, hits give low values 1 | S. cerevisiae deletion strains, locus YNL153C, strain GIM3, hits give low values 1.01 | S. cerevisiae deletion strains, locus YNL183C, strain NPR1, hits give low values 0.968 | S. cerevisiae deletion strains, locus YNL209W, strain ssb2, hits give low values 0.981 | S. cerevisiae deletion strains, locus YNL233W, strain BNI4, hits give low values 1 | S. cerevisiae deletion strains, locus YNL248C, strain rpa49, hits give low values 0.986 | S. cerevisiae deletion strains, locus YNL250W, strain rad50, hits give low values 1.03 | S. cerevisiae deletion strains, locus YNL271C, strain bni1, hits give low values 1.02 | S. cerevisiae deletion strains, locus YNL298W, strain CLA4, hits give low values 1.03 | S. cerevisiae deletion strains, locus YNL307C, strain MCK1, hits give low values 1.02 | S. cerevisiae deletion strains, locus YNL322C, strain KRE1 (second series), hits give low values 0.982 | S. cerevisiae deletion strains, locus YNL322C, strain KRE1, hits give low values 1.01 | S. cerevisiae deletion strains, locus YNR049C, strain mso1, hits give low values 0.985 | S. cerevisiae deletion strains, locus YNR052C, strain pop2, hits give low values 1.01 | S. cerevisiae deletion strains, locus YOL006C, strain TOP1, hits give low values 1.03 | S. cerevisiae deletion strains, locus YOL012C, strain htz1 1.2 | S. cerevisiae deletion strains, locus YOL147C, strain pex11, hits give low values 1.01 | S. cerevisiae deletion strains, locus YOR001W, strain rrp6, hits give low values 0.997 | S. cerevisiae deletion strains, locus YOR061W, strain CKA2, hits give low values 1.01 | S. cerevisiae deletion strains, locus YOR069W, strain VPS5, hits give low values 1 | S. cerevisiae deletion strains, locus YOR070C, strain gyp1, hits give low values 0.991 | S. cerevisiae deletion strains, locus YOR080W, strain dia2, hits give low values 0.982 | S. cerevisiae deletion strains, locus YOR083W, strain WHI5, hits give low values 0.984 | S. cerevisiae deletion strains, locus YOR106W, strain vam3, hits give low values 1.01 | S. cerevisiae deletion strains, locus YOR136W, strain idh2, hits give low values 1.02 | S. cerevisiae deletion strains, locus YOR144C, strain elg1, hits give low values 1.02 | S. cerevisiae deletion strains, locus YOR184W, strain ser1, hits give low values 1.03 | S. cerevisiae deletion strains, locus YOR231W, strain MKK1, hits give low values 0.983 | S. cerevisiae deletion strains, locus YOR265W, strain rbl2, hits give low values 0.979 | S. cerevisiae deletion strains, locus YOR270C, strain vph1, hits give low values 1.03 | S. cerevisiae deletion strains, locus YOR290C, strain snf2, hits give low values 0.988 | S. cerevisiae deletion strains, locus YOR316C, strain cot1, hits give low values 1.02 | S. cerevisiae deletion strains, locus YPL051W, strain arl3, hits give low values 0.987 | S. cerevisiae deletion strains, locus YPL055C, strain LGE1, hits give low values 1.02 | S. cerevisiae deletion strains, locus YPL078C, strain atp4, hits give low values 0.977 | S. cerevisiae deletion strains, locus YPL106C, strain sse1, hits give low values 0.988 | S. cerevisiae deletion strains, locus YPL240C, strain hsp82, hits give low values 0.984 | S. cerevisiae deletion strains, locus YPL241C, strain CIN2, hits give low values 0.999 | S. cerevisiae deletion strains, locus YPL256C, strain CLN2, hits give low values 0.973 | S. cerevisiae deletion strains, locus YPR119W, strain clb2, hits give low values 1.01 | S. cerevisiae deletion strains, locus YPR141C, strain kar3, hits give low values 1.03 | S. cerevisiae deletion strains, locus YPR163C, strain tif3, hits give low values 1.01 | S. cerevisiae deletion strains, locus YPR167C, strain met16, hits give low values 1.02 | S. cerevisiae deletion strains, strain wtn01, hits give low values 1.02 | S. cerevisiae strains, strain wild type, hits give low values 1.01
